TcdB GH inh = inhibitors of Clostridioides difficile toxin B glycohydrolase | 0.24% of 350,000 active | AID 652162 | P18177 | inhibition, % at 9.99 µM | TcdB glycohydrolase enzymatic assay, plate reader; in the data active = inhibition above about 10%
MazEF act = activators of E. coli MazEF toxin-antitoxin RNase; activation, % at 20 µM; FAM/BHQ RNA-DNA oligo cleavage fluorescence, 5 h; P0AE70; 0.32% of 350,000 active; in the data active = activation above about 50%
Rv3671c inh = Rv3671c (M. tuberculosis) protease inhibition; P9WHR9; inhibition, % at 5.96 µM; 0.048% of 320,000 active; in the data active = inhibition above about 38%;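 note: extracellular domain of Rv3671c used as enzyme; 0% = enzyme with DMSO and 100% = no enzyme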
Mtb betalactam = beta-lactam sensitization of Mtb H37Rv | 0.27% of 330,000 active | inhibition, % at 25 µM | M. tuberculosis H37Rv growth with meropenem, percent inhibition;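 note: growth measured after seven days incubation then overnight dye step; 0% = bacteria only wells and 100% = bacteria with antibiotic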
RecA splice inh = inhibitors of M. tuberculosis RecA intein splicing; cell-free RecA intein splicing, fluorescence; inhibition, % (no concentration beside the values); 0.75% of 290,000 active; in the data active = inhibition above about 30%;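 note: 0% = vehicle wells and 100% = reference inhibitor control wells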
Target sequence (P9WHJ3 whole entry, looked up, canonical isoform): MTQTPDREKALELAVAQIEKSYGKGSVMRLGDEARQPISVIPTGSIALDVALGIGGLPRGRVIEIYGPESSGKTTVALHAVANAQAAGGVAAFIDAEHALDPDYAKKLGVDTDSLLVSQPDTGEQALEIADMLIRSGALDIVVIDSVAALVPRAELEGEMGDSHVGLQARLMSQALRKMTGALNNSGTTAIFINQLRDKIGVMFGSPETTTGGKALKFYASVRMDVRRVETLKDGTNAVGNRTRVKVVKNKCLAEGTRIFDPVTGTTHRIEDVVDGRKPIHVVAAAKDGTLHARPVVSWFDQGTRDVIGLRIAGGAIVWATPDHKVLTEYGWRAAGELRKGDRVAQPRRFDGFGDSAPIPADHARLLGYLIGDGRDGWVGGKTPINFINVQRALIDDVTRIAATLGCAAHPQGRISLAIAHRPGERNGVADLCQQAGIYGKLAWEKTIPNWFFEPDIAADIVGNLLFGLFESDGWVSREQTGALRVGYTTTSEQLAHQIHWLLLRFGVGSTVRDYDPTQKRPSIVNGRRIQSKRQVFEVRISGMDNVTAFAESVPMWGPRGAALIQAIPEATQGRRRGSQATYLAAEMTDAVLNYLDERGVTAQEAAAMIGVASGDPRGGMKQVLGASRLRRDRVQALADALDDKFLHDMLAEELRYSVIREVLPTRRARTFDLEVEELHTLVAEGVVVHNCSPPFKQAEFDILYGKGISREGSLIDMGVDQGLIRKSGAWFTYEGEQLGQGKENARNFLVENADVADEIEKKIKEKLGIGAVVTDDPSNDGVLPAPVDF
UGM FP inh = Mtb UDP-galactopyranose mutase inhibition; P9WIQ1; purified UGM, fluorescence polarization probe displacement; inhibition, % at 10 µM; 0.06% of 320,000 active; in the data active = inhibition above about 10%, passing the limit was not always enough
GFP chromophore = counter-screen GFP chromophore formation inhibition; AID 434968; cell-free GFP chromophore formation, fluorescence; 83% of 2,100 active; EC50, µM; shares compounds with RecA splice inh
* marks the source's active call; other numbers are inactive results; ? = inconclusive; · = not tested or not shown. Compounds with a hit are over-represented: about 0.97% of the library has one in this group of screens. Unless noted, the rule behind the calls is not given here.

SMILES	TcdB GH inh	MazEF act	Rv3671c inh	Mtb betalactam	RecA splice inh	UGM FP inh	GFP chromophore
COc1cccc(C(=O)O/N=C(\N)c2ccc([N+](=O)[O-])cc2)c1OC	·	6.5	5.2	4.8	51.6*	-0.4	>38
CCOC(=O)c1cnc(-n2[nH]c(C)c(Cc3ccccc3)c2=O)[nH]c1=O	0.4	-10.7	4.8	2.8	33.0*	0.6	33.6*
C[C@@H]1CN([C@H](C)CO)C(=O)c2cc(NC(=O)Nc3ccc4c(c3)OCO4)ccc2O[C@@H](C)CCCCO[C@H]1CN(C)S(=O)(=O)c1ccc(Cl)cc1	0.5	·	·	·	·	·	·
CCC(=O)OCCNc1cc(Sc2nc3ccccc3s2)c2nonc2c1[N+](=O)[O-]	·	17.3	1.4	96.6	50.0*	0.5	4.24*
CCSc1nc2c([nH]1)c(=O)n(C)c(=S)n2C	2.3	0.6	·	·	·	·	·
O=C(O)c1ccccc1-c1ccccc1C(=O)Nc1ccc(-c2nc3cc(Cl)ccc3o2)cc1	2.2	-1.0	-18.5	56.1	35.7*	-0.1	16.9*
CCN(CC)CCN1C(=O)C(O)=C(C(C)=O)C1c1ccccc1[N+](=O)[O-] (configuration not stated)	-0.4	-24.7	-13.6	3.1	76.7*	0.6	7.79*
CC1=NN(Cc2ccccc2)C(=O)C1C(c1ccc(Cl)cc1)C(C#N)C#N (configuration not stated)	-0.9	3.6	0.7	0.1	79.6*	1.9	6.21*
CCN(CCN(C)C)C(=O)c1ccc2c(c1NCCO)C(=O)c1ccccc1C2=O	1.6	-4.6	-2.2	7.6	47.9*	-0.4	?
C=C(C)COc1ccc(-c2[nH]ncc2-c2ccc(OC)cc2)c(O)c1	1.6	-5.2	14.3	1.8	-3.4	-0.7	·
COc1ccc(C(C(=O)NC2CCCCC2)N(C(=O)CCl)c2ccc(C)cc2)cc1 (configuration not stated)	0.6	4.5	-0.5	7.0	-2.9	2.7	·
CCOc1ccc(/C=N/NC(=O)C2(O)c3ccccc3-c3ccccc32)cc1	-9.8	2.5	-10.0	5.5	-3.7	-1.0	·
OCCN1CN=C(Nc2nc3ccccc3s2)NC1	·	-4.6	-1.1	2.6	-0.3	0.4	·
COc1ccc(C(=O)OCC(=O)c2ccc(F)cc2)cc1OC	1.8	1.0	-5.4	9.7	·	-0.2	·
COc1ccc(N2C(=O)CSC23C(=O)N2CCCc4cccc3c42)cc1 (configuration not stated)	·	0.3	0.3	7.1	1.4	0.5	·
CC(=O)C1=C(O)C(=O)N(CCc2ccccc2)C1c1ccccc1[N+](=O)[O-] (configuration not stated)	-0.7	-4.4	-21.5	4.3	-1.8	2.0	·
C[C@@H]1CN([C@H](C)CO)C(=O)c2c(c3ccccc3n2C)-c2ccccc2CO[C@@H]1CN(C)Cc1ccc(Cl)c(Cl)c1	0.5	·	·	·	·	·	·
Cc1ccc(NC2=C(Cl)C(=O)OC2OC(=O)c2ccc(C)cc2)cc1 (configuration not stated)	1.1	4.4	-0.1	57.6	15.7	-0.3	·
O=C1C=C(NCc2ccccc2)c2ccccc2C1=O	-6.1	7.1	·	·	92.2*	·	0.859*
CC(C)(C)NC(=O)C(c1ccc(Cl)cc1)N(Cc1ccco1)C(=O)CCl (configuration not stated)	0.7	3.8	4.0	2.4	69.2*	-1.4	21.9*
CCC1=Nc2cc(C(=O)NCCN3CCCC3)ccc2Sc2ccccc21	-0.5	13.7	-2.0	-2.3	37.5*	-1.0	>38
COc1ccc2c3c(n(C)c2c1)[C@H](CO)N(S(C)(=O)=O)CC31CCN(Cc2cccnc2)CC1	0.7	·	·	·	·	·	·
COc1ccc2c3c([nH]c2c1)[C@@H](CO)N(C(C)=O)CC31CN(C(=O)Nc2ccc(F)cc2F)C1	0.3	·	·	·	·	·	·
COC(=O)c1c(NC(=O)/C=C/C(=O)O)sc(Cc2ccccc2)c1C	·	0.7	1.1	-1.0	51.1*	-1.0	24.3*
CS(=O)(=O)c1ncc(Cl)c(C(=O)Nc2ccc(OC(F)F)cc2)n1	1.3	-3.0	-0.5	99.8	78.9*	-1.0	11.5*
SMILES	TcdB GH inh	MazEF act	Rv3671c inh	Mtb betalactam	RecA splice inh	UGM FP inh	GFP chromophore
CNC[C@H]1Oc2cc(C#CC(C)(C)O)ccc2S(=O)(=O)N([C@H](C)CO)C[C@H]1C	-1.6	·	·	·	·	·	·
O=C(COc1coc(CN2CCc3ccccc3C2)cc1=O)Nc1ccc(F)cc1	-10.7	2.0	-6.7	4.2	0.4	-1.4	·
Cc1[nH]n2c(=O)c3c(nc2c1-c1ccc(F)cc1)CCCC3	-1.2	9.5	0.9	99.8	-4.2	-0.7	·
Cc1ccccc1S(=O)(=O)N1CC(=O)N2[C@@H](CO)[C@@H](c3ccc(C#CCC4CCCC4)cc3)[C@@H]2C1	0.1	·	·	·	·	·	·
CCOc1cc(NC2CS(=O)(=O)CC2O)c(OCC)cc1NC(=O)c1ccccc1 (configuration not stated)	·	-13.6	1.1	-3.9	59.4*	1.0	>38
COc1ccc(C(=O)/C=C/c2ccc(O)cc2)cc1	9.9	-43.5	-10.6	7.0	1.7	3.6	·
O=C(c1ccc(F)cc1)N1CCCCN2[C@H](CO)[C@H](c3ccc(C#CC4(O)CCCC4)cc3)[C@H]2C1	0.5	·	·	·	·	·	·
O=C(Cc1cc(=O)[nH][nH]1)N/N=C/c1cccc(Cl)c1Cl	-6.6	3.7	-7.3	-2.1	94.4*	-4.4	10.5*
O=C(NCC[C@@H]1CC[C@@H](NS(=O)(=O)c2ccc(F)cc2)[C@H](CO)O1)c1ccccc1F	-0.7	·	·	·	·	·	·
C/C(CC(=O)N1CCN(C=O)CC1)=N\NC(=O)c1cccc([N+](=O)[O-])c1	-3.0	7.1	3.1	2.7	71.3*	0.2	32.5*
CCc1[nH]nc2c1C(c1ccsc1)C(C#N)=C(N)O2 (configuration not stated)	·	-0.2	4.5	-14.4	76.7*	-0.5	26.2*
CCOC(=O)c1sc(N(Cc2ccccc2)C(=O)CCl)nc1C	-0.2	3.7	2.5	0.0	88.4*	1.8	3.07*
COc1cc(NCCCCCCCN)c2ncccc2c1	·	20.3	-28.2	11.1	72.1*	0.4	5.23*
COCCNC(=O)[C@H]1[C@H](CO)[C@H]2Cn3c(cccc3=O)[C@@H]1N2Cc1cccc(Cl)c1	-0.9	·	·	·	·	·	·
CC(=O)OCCCNc1cc(SCc2ccco2)c2nonc2c1[N+](=O)[O-]	·	3.0	-21.7	97.7	78.2*	2.5	13.8*
CO[C@@H]1CN(C)C(=O)c2cc(NC(=O)CC(F)(F)F)ccc2OC[C@H](C)N(CC2CC2)C[C@@H]1C	0.6	·	·	·	·	·	·
O=C(Nc1ncc([N+](=O)[O-])s1)c1ccco1	0.5	1.2	-2.9	?	30.9*	0.1	21.1*
